CHO-K1 Ca PAM: counter-screen for M1 PAMs: effect in parental CHO-K1 cells; ATP EC20, Fluo-8 calcium fluorescence; 0% at ATP EC20, 100% at ATP max; activation, % at 3 µM; 360,000 compounds, 0.02% hits;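 active = activation above the run cutoff, the mean activation of all test compounds plus 3 SD, cut at about 40% in these data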;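 also: peak over basal fluorescence ratio in a 140 s read after ATP addition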
CHRM4 antagonist: CHRM4 antagonism in calcium assay; CHO-hM4 cells, ACh EC80, Fluo-8 calcium fluorescence; P08173; 360,000 compounds, 0.73% hits; inhibition, % at 3 µM;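 active = inhibition above its plate's cutoff, the mean inhibition of sample wells plus 3 SD, cut at about 27% in these data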;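 also: 0% = acetylcholine EC80 with DMSO and 100% = DMSO without agonist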
Target sequence (P08173 whole entry, looked up): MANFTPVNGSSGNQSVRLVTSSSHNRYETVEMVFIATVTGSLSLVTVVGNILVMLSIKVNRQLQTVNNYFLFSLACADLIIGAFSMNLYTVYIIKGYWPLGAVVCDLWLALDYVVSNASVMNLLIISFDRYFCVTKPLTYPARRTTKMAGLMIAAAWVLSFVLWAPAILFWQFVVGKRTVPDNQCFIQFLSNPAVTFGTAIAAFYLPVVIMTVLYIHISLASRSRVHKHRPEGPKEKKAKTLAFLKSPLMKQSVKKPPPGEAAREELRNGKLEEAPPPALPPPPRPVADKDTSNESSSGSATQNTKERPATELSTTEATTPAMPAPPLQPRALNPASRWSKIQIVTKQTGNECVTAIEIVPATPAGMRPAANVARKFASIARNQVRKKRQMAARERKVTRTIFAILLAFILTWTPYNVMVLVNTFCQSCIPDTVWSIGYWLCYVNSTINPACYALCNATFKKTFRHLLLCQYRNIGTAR
CHRM4 PAM: CHRM4 positive allosteric modulation. P08173. CHO-K1 hM4/Gqi5, Fluo-8 calcium fluorescence, ACh EC20; 0% = ACh EC20, 100% = maximal ACh. activation, % at 3 µM. 360,000 compounds, 0.4% hits;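 active = activation above its plate's cutoff, the mean activation of sample wells plus 3 SD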
M1 ag parental: nonselective activator or artifact in parental CHO-K1 cells | Fluo-8 calcium fluorescence; scaled to maximal ATP response, vehicle zero | activation, % at 3 µM | 360,000 compounds, 0.48% hits; in the data active = activation above about 15%;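 also: untransfected CHO-K1 host cells lacking M1 receptor as counterscreen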
CHO-K1 Ca antag: nonselective inhibitor or artifact in parental CHO-K1 cells. 360,000 compounds, 0.6% hits. AID 602250. inhibition, % at 3 µM. ATP-induced calcium, Fluo-8 fluorescence;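 active = inhibition above a per-plate cutoff, the plate's mean sample inhibition plus 3 SD, cut at about 24% in these data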;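 also: 0% = DMSO plus EC80 ATP and 100% = DMSO alone without ATP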
M4 ag: agonists of human muscarinic M4 receptor (CHRM4) | activation, % at 3 µM | P08173 | 360,000 compounds, 0.14% hits | AID 624127 | CHO-K1 hM4/Gqi5, Fluo-8 calcium fluorescence; vehicle 0%, full acetylcholine response 100%;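 active = activation above the run mean over all test wells plus 3 SD, cut at about 32% in these data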;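 also: peak over basal fluorescence ratio per well then scaled between controls; 0% = DMSO wells and 100% = acetylcholine at EC100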
Active calls of the source: *. Sampled rows, rich in hits. Any-hit rate of the full collection: about 2%.

Screening O=C(O)CCN1C(=O)C2C3C=CC(C3)C2C1=O (centres undefined) returned CHO-K1 Ca PAM 7, CHRM4 antagonist 9, CHRM4 PAM -3, M1 ag parental 0, CHO-K1 Ca antag -2 and M4 ag 0.
Screening O=C(Nc1ccc(F)c(Cl)c1)c1cc(C2CCCN(S(=O)(=O)c3ccccc3)C2)on1 (centres undefined) returned CHO-K1 Ca PAM 14, CHRM4 antagonist -14, CHRM4 PAM -5, M1 ag parental 3, CHO-K1 Ca antag -9 and M4 ag 8.
Screening CCn1cc(S(=O)(=O)CC(=O)Nc2cccc(C)c2)c2ccccc21 returned CHO-K1 Ca PAM 18, CHRM4 antagonist -10, CHRM4 PAM 2, M1 ag parental 2, CHO-K1 Ca antag -7 and M4 ag 6.
COc1ccc(NC(=O)Nc2ccc3c(c2)N(C)C(=O)CS3)cc1Cl was read as CHO-K1 Ca PAM -2, CHRM4 antagonist 17, CHRM4 PAM -15, M1 ag parental 7, CHO-K1 Ca antag 28* and M4 ag 22.
CC(C)(C)C(=O)NC(=S)NNC(=O)C(c1ccccc1)c1ccccc1 was read as CHO-K1 Ca PAM -32, CHRM4 antagonist 76*, CHRM4 PAM -43, M1 ag parental 107*, CHO-K1 Ca antag 47* and M4 ag 154*.
Screening COc1ccc2nc(N3CCCC(C(=O)NCCCN4C(C)CCCC4C)C3)sc2c1 (centres undefined) returned CHO-K1 Ca PAM 25, CHRM4 antagonist -4, CHRM4 PAM -2, M1 ag parental 1, CHO-K1 Ca antag -21 and M4 ag 0.
Screening COc1ccc(NS(=O)(=O)c2cccc(C(=O)N/N=C/c3cn(-c4ccccc4)nc3-c3ccccc3)c2)cc1 returned CHO-K1 Ca PAM 15, CHRM4 antagonist 51*, CHRM4 PAM -20, M1 ag parental 0, CHO-K1 Ca antag -5 and M4 ag 1.
For Cc1ccc(C)c2[nH]c(=O)c(CN(Cc3ccc4c(c3)OCO4)Cc3nnnn3Cc3ccco3)cc12 the results were CHO-K1 Ca PAM 23, CHRM4 antagonist 12, CHRM4 PAM -11, M1 ag parental 4, CHO-K1 Ca antag -2 and M4 ag 11.
For CCOc1ccccc1N1CCN(C(=S)NC(=O)C23CC4CC(CC(C4)C2)C3)CC1 the results were CHO-K1 Ca PAM 25, CHRM4 antagonist -6, CHRM4 PAM -4, M1 ag parental 1, CHO-K1 Ca antag -7 and M4 ag 0.
Screening COc1ccc(NC(=O)CSCC(=O)N2c3ccccc3CCc3ccccc32)cc1 returned CHO-K1 Ca PAM 17, CHRM4 antagonist -7, CHRM4 PAM -3, M1 ag parental 19*, CHO-K1 Ca antag 4 and M4 ag 0.
Screening Cc1nnc(SCC(=O)NC2CCCc3c2cnn3-c2ccccc2F)o1 (centres undefined) returned CHO-K1 Ca PAM 8, CHRM4 antagonist 2, CHRM4 PAM -7, M1 ag parental 0, CHO-K1 Ca antag -17 and M4 ag 2.
C/C(=N\NC(=O)CO/N=C(\C)c1cccs1)c1ccc(N)cc1 was read as CHO-K1 Ca PAM 1, CHRM4 antagonist 29*, CHRM4 PAM 12, M1 ag parental 0, CHO-K1 Ca antag -4 and M4 ag 1.
For CCCCN(C(=O)C1CCC1)c1c(N)n(CCC)c(=O)[nH]c1=O the results were CHO-K1 Ca PAM -8, CHRM4 antagonist 4, CHRM4 PAM 1, M1 ag parental 0, CHO-K1 Ca antag -9 and M4 ag 0.
Screening COc1ccc(NC(=O)Nc2cccc([N+](=O)[O-])c2)cc1Cl returned CHO-K1 Ca PAM -3, CHRM4 antagonist 14, CHRM4 PAM -12, M1 ag parental 14, CHO-K1 Ca antag 30* and M4 ag 15.
CCOc1ccccc1-c1ccc2nccn2c1 was read as CHO-K1 Ca PAM -8, CHRM4 antagonist 10, CHRM4 PAM -11, M1 ag parental 2, CHO-K1 Ca antag -11 and M4 ag 5.
For O=C(Oc1cccc2ccccc12)c1ccco1 the results were CHO-K1 Ca PAM 15, CHRM4 antagonist 8, CHRM4 PAM -7, M1 ag parental 0, CHO-K1 Ca antag -5 and M4 ag -1.
`CN(C)CCCNC(=O)N1c2ccccc2Sc2ccccc21` gave CHO-K1 Ca PAM 12, CHRM4 antagonist 97*, CHRM4 PAM -16, M1 ag parental 0, CHO-K1 Ca antag -8 and M4 ag 1.
`Cc1cccc(C)c1NC(=O)C(=O)NCC1CCCN1S(=O)(=O)c1cccs1` (centres undefined) gave CHO-K1 Ca PAM 6, CHRM4 antagonist 10, CHRM4 PAM -6, M1 ag parental 0, CHO-K1 Ca antag 12 and M4 ag 2.
`COc1ccc([N+](=O)[O-])cc1NC(=S)NC(NC(=O)C(c1ccccc1)c1ccccc1)C(Cl)(Cl)Cl` (centres undefined) gave CHO-K1 Ca PAM 9, CHRM4 antagonist 27*, CHRM4 PAM -5, M1 ag parental 2, CHO-K1 Ca antag 17 and M4 ag 5.
Screening COc1ccc(OC)c(NC(=O)C(=O)NNC(=O)C23CC4CC(CC(C4)C2)C3)c1 returned CHO-K1 Ca PAM 15, CHRM4 antagonist 2, CHRM4 PAM 1, M1 ag parental 25*, CHO-K1 Ca antag -9 and M4 ag 23.
For CC(C)(C)C1(C)OC(=O)C(=Cc2ccc(OCC(=O)Nc3ccccc3)cc2)C(=O)O1 (centres undefined) the results were CHO-K1 Ca PAM 18, CHRM4 antagonist -17, CHRM4 PAM 30*, M1 ag parental 5, CHO-K1 Ca antag -7 and M4 ag 3.
CC(=O)c1cc2c(cc1NC(=O)C1CCC1)OCO2 was read as CHO-K1 Ca PAM 27, CHRM4 antagonist -1, CHRM4 PAM 24*, M1 ag parental 0, CHO-K1 Ca antag -10 and M4 ag 2.
C[N+]1(C)CCC(=C2c3ccccc3CC(=O)c3sccc32)CC1 was read as CHO-K1 Ca PAM -8, CHRM4 antagonist 80*, CHRM4 PAM -29, M1 ag parental 0, CHO-K1 Ca antag 16 and M4 ag 0.
`CCOC(=O)CC[C@H](NC(=O)Cn1cnc2c(NCc3ccccc3)ncnc21)C(=O)OCC` gave CHO-K1 Ca PAM -8, CHRM4 antagonist -11, CHRM4 PAM 1, M1 ag parental 0, CHO-K1 Ca antag 5 and M4 ag 1.
`O=C(NC1CCCC1)C(c1ccccc1F)N(C(=O)Cc1cccs1)c1ccc2c(c1)OCCO2` (centres undefined) gave CHO-K1 Ca PAM 12, CHRM4 antagonist -17, CHRM4 PAM -12, M1 ag parental 24*, CHO-K1 Ca antag 3 and M4 ag 12.
C[C@]1(CO)CCC[C@@]2(C)C1CC[C@@H](CO)[C@@H]2CCc1ccoc1 (some centres undefined) was read as CHO-K1 Ca PAM -4, CHRM4 antagonist 4, CHRM4 PAM -5, M1 ag parental 14, CHO-K1 Ca antag 30* and M4 ag 14.
Screening CCOc1ccc(N2C(=O)/C(=C/c3ccco3)N(C)C2=S)cc1 returned CHO-K1 Ca PAM -17, CHRM4 antagonist 5, CHRM4 PAM -5, M1 ag parental -1, CHO-K1 Ca antag 27* and M4 ag 0.
